This is part of a sample that, as a whole, favours compounds with a hit. Of some 79,000 tested, about 15% had one in any assay. Rule as the data show it: active = growth inhibition above about 70%; inactive = the rest. Where a SMILES comes first, the peptide text is derived from it. [ ]: non-standard residue; d: D form. The star is where a group is joined. ξ: configuration not given here. Cbz = O=C(OCc1ccccc1)*; ξK = NCCCCC(N)C(=O)O
What was measured:
[1] = NCI Yeast Anticancer Drug Screen. Data for the rad50 strain (AID 155);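 also: 0% = growth of vehicle-only cultures of the same strain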; conditions: S. cerevisiae rad50 strain growth inhibition; at 50.0 µM; active compounds read high
In short: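 Cells are treated with compound, grown, and their growth is then scored against vehicle-only cultures of the same repair-deficient yeast strain.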

[2] = NCI Yeast Anticancer Drug Screen. Data for the mec2-1 strain (AID 157); conditions: S. cerevisiae mec2-1 strain, at 50.0 µM, active compounds read high
In short: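 Growth inhibition is read against vehicle-treated controls after compound exposure of the mec2-1 yeast strain, which is defective in DNA damage repair or cell cycle control.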

[3] = NCI Yeast Anticancer Drug Screen. Data for the sgs1 mgt1 strain (AID 161);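 also: 0% = growth of cultures given vehicle only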; conditions: S. cerevisiae sgs1 mgt1 strain, at 50.0 µM, active compounds read high
In short: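 This yeast growth screen uses a strain with defined DNA-repair lesions; compound-treated growth is compared with vehicle-treated growth.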

[4] = NCI Yeast Anticancer Drug Screen. Data for the cln2 rad14 strain (AID 165);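 also: 0% = growth equal to vehicle treated cultures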; conditions: S. cerevisiae cln2 rad14 strain, at 50.0 µM, active compounds read high
In short: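 Growth inhibition, relative to vehicle-treated controls, is the read-out. The test organism is a yeast strain with defined genetic alterations, cln2 rad14.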

[5] = NCI Yeast Anticancer Drug Screen. Data for the bub3 strain (AID 167); conditions: S. cerevisiae bub3 mutant strain, at 50.0 µM, active compounds read high
In short: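 Part of a panel of yeast mutants defective in DNA damage repair or cell cycle regulation. Each strain is grown with compound, and inhibition is calculated relative to solvent-treated cultures.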

[6] = NCI Yeast Anticancer Drug Screen. Data for the mlh1 rad18 strain (AID 175); conditions: S. cerevisiae mlh1 rad18 strain growth inhibition; at 50.0 µM; active compounds read high
In short: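 Cells of a genetically altered yeast strain, deficient in DNA damage repair, were treated with compound. Their growth was then compared with that of vehicle-treated cultures to give inhibition.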

Measured: growth inhibition

O=c1cnn(C2OC(CO)C(O)C2O)c(=S)[nH]1 (stereo unspecified)
inactive: [1] -4.45% | [2] -1.45% | [3] 28.6% | [4] 1.25% | [5] 26.1% | [6] -96.5%

C=C(CBr)CCCCC
inactive: [1] 65.1% | [2] 23.3% | [3] 62.6% | [4] 14.1% | [5] 29.8% | [6] 0.55%

CC(C)(C)OC(=O)NC(CSCc1ccc(C(=O)c2ccccc2)cc1)C(=O)O (stereo unspecified)
inactive: [1] -23.9% | [2] -28.1% | [3] -15.3% | [4] 10.6% | [5] -12.8% | [6] -2.3%

COc1cc2c(cc1OCc1ccccc1)NC(=O)C2
inactive: [1] 0.5% | [2] 20.2% | [3] 12.8% | [4] -7.85% | [5] -18.9% | [6] -7%

O=C(CCl)N1C(=O)NC(c2ccc(Cl)cc2)(c2ccc(Cl)cc2)C1=O
inactive: [1] 6.9% | [2] 12% | [3] 8.9% | [4] -4.8% | [5] -29% | [6] -3.9%

CC12CCC3c4ccc(OC(=O)c5ccc([N+](=O)[O-])cc5)cc4CCC3C1CCC2=O (stereo unspecified)
inactive: [1] 13.8% | [2] -6.95% | [3] -6.45% | [4] 5.75% | [5] -0.65% | [6] -1.75%

CCCCCC1SCC(=O)N1c1nncs1 (stereo unspecified)
inactive: [1] -1.7% | [2] -21.1% | [3] 14.3% | [4] 5.85% | [5] 6.65% | [6] 12.5%

COc1ccc2cc1Oc1ccc(cc1)CC1c3cc(c(OC)cc3CCN1C)Oc1c3c(cc4c1C(C2)N(C)CC4)OCO3 (stereo unspecified)
inactive: [1] 1.6% | [2] -14.3% | [3] -15.7% | [4] 4.65% | [5] 1.1% | [6] 3.45%

S=C(N/N=C/c1ccc(Cl)cc1Cl)NC1CCc2ccccc21 (stereo unspecified)
inactive: [1] -12.3% | [2] 20.5% | [3] -9.7% | [4] -33.8% | [5] -7.95% | [6] -9.25%

CCCCCCC1(C)OCC(c2ccccc2)O1 (stereo unspecified)
inactive: [1] -0.1% | [2] -33.5% | [3] 5.95% | [4] -11.7% | [5] 2.2% | [6] 9.65%

O=C(O)c1ccoc1-c1ccccc1
inactive: [1] 12.7% | [2] -6.05% | [3] 10.7% | [4] -26.9% | [5] -7.55% | [6] 22.2%

COc1ccc2ccccc2c1C=O
inactive: [1] 33.5% | [2] 23% | [3] 40.1% | [4] -16.2% | [5] 5.45% | [6] 47.8%

NCCCCC(NC(=O)OCc1ccccc1)C(=O)NCC(N)=O (stereo unspecified) (Cbz-[ξK]-Gly-NH2)
inactive: [1] 10.1% | [2] 8.5% | [3] 5% | [4] 4.05% | [5] 16.1% | [6] -30.2%

CCc1cc2ccccc2oc1=O
inactive: [1] -1.1% | [2] 3.65% | [3] 0.1% | [4] -18.1% | [5] 1.55% | [6] -5.85%

c1ccc2c(c1)nc1n2C2CCC(C2)N1 (stereo unspecified)
inactive: [1] 4% | [2] 10% | [3] 18.8% | [4] 21.9% | [5] 6.15% | [6] 15.7%

N#Cc1c(N)c(C(=O)O)nn(-c2cccc(C(F)(F)F)c2)c1=O
inactive: [1] -8.95% | [2] 1.7% | [3] 44% | [4] 10.8% | [5] -11.2% | [6] -15.9%

O=c1[nH]nc(Sc2ccccc2)c(=O)[nH]1
inactive: [1] -11.8% | [2] -3.4% | [3] -12.6% | [4] -10.4% | [5] -11.4% | [6] -14.9%

O=P(Nc1ccc(Cl)c(Cl)c1)(N1CCCCC1)N1CCCCC1
inactive: [1] 3.5% | [2] -47.8% | [3] -12.4% | [4] -12.8% | [5] 2.45% | [6] 14.7%

CCCN(CCC)S(=O)(=O)c1ccc(NC(=O)OC2CCCCC2)cc1
inactive: [1] 37.1% | [2] 2.25% | [3] 23.6% | [4] 13.1% | [5] -4.7% | [6] 17.9%

CCc1cc(Cc2cc(CC)c(NC(=O)C(=O)CC(=O)c3sc(-c4cccnc4)nc3C)c(CC)c2)cc(CC)c1NC(=O)C(=O)CC(=O)c1sc(-c2cccnc2)nc1C
inactive: [1] -26.8% | [2] -26.9% | [3] -27.8% | [4] -0.05% | [5] -35.9% | [6] -19.8%

CC(=O)NC(CC(=O)O)C(=O)Nc1ccccc1 (stereo unspecified)
inactive: [1] 13.8% | [2] 36.8% | [3] 16.6% | [4] 13.6% | [5] 8.9% | [6] 13.4%

COC(=O)C(C)OC(=O)OCC(C)C (stereo unspecified)
inactive: [1] -11.1% | [2] -1.9% | [3] 0.15% | [4] -2.95% | [5] -2.95% | [6] -11.8%

CC(C)Cc1ccc(NC2=C(Cl)C(=O)c3ccccc3C2=O)cc1
inactive: [1] 19.3% | [2] 19.7% | [3] 13.7% | [4] 25.1% | [5] 15.1% | [6] 28.1%

COC(=O)O[C@H]1CC[C@@]2(C)C(=CC[C@H]3[C@@H]4CC[C@H]([C@H](C)CCCC(C)C)[C@@]4(C)CC[C@@H]32)C1
inactive: [1] -21.6% | [2] -29.8% | [3] -5.6% | [4] 6.75% | [5] -11.8% | [6] -5.3%

COc1nc2c(c(O)cn2C2OCC(OC(C)=O)C(OC(C)=O)C2OC(C)=O)c(=O)n1C (stereo unspecified)
inactive: [1] -1.65% | [2] -5.9% | [3] -25.8% | [4] -2.75% | [5] -1% | [6] 15.8%

O=C(Nc1ccccc1)C1CC=C2CCC3OC(=O)C1C23 (stereo unspecified)
inactive: [1] -11.4% | [2] -16.7% | [3] -23.4% | [4] -16% | [5] -14.7% | [6] -18.1%

Cc1nc(C(N)=S)sc1C(=O)/C=C/c1c(O)ccc2ccccc12
inactive: [1] 49.4% | [2] 9.55% | [3] 33.4% | [4] 23.8% | [5] 31.1% | [6] 40.3%

CC[C@]12C=CCN3CCC4(c5cc([C@@]6(C(=O)OC)CC7CN(CCc8c6[nH]c6ccccc86)C[C@@H]6CCC[C@H]76)c(OC)cc5N(C)C4[C@](O)(C(=O)OC)C1OC(C)=O)C32 (stereo partly specified)
inactive: [1] -9.2% | [2] 3.8% | [3] -30.6% | [4] -22.1% | [5] -45% | [6] 9.3%

CCCC(=O)OCCCCC1CCCO1 (stereo unspecified)
inactive: [1] 13.2% | [2] 3.6% | [3] 8.75% | [4] 14% | [5] 5.45% | [6] 11.6%

COC(=O)/C(=C\SCc1ccccc1)NC(C)=O
inactive: [1] 0.45% | [2] 6.7% | [3] -1.55% | [4] -7.7% | [5] -24.2% | [6] -20.8%

CCCCC1(O)C(=O)N(c2ccccc2)N(c2ccccc2)C1=O
inactive: [1] 17.2% | [2] 11.1% | [3] 7.45% | [4] 13.1% | [5] 22.4% | [6] 4.2%

CCCCCCC(C)NCC(=O)Nc1ccccc1C (stereo unspecified)
inactive: [1] -2.7% | [2] 14.2% | [3] 25.6% | [4] -44.7% | [5] 59.7% | [6] 30.6%

O=c1[nH]c(-c2cccnc2)nnc1-c1ccc(Cl)cc1
inactive: [1] 17.1% | [2] 2.4% | [3] 10.4% | [4] 28.4% | [5] 27.9% | [6] 4.2%

Cn1c(O)c(C=Nc2ccccc2Cl)c(=O)n(C)c1=O
inactive: [1] -11.1% | [2] -4.65% | [3] -9.7% | [4] -38.6% | [5] 0.55% | [6] -28.4%

Cc1ccc(Oc2cc(C)ccc2P(=O)(O)O)cc1
inactive: [1] 6.5% | [2] 1.4% | [3] 22.2% | [4] 26.1% | [5] -23.7% | [6] 23.1%

COc1ccc(C)cc1NC(=S)NC(=O)c1ccc(Cl)cc1Cl
inactive: [1] 1.7% | [2] 13.7% | [3] 8.15% | [4] -12.6% | [5] 4.7% | [6] 0.75%

From PubChem BioAssay (NCI)
